Assay results from PubChem BioAssay AID1159580 (chemical genetic matrix, 2015).
Screen size: about 5,500 compounds; about 2,000 (36%) were called active. Another 18% or so got no clear call; they are omitted. No stated cut-off is given here; in the data, active means normalized growth mostly below about 0.91 (no sharp cut-off); inconclusive means no clear call, values can overlap the other calls; inactive means mostly above about 0.92. The list shows a part of the results.

Experiment: chemical genetic growth profiling, strain panel (AID 1159580);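 further: tested at 20 µM; growth read once vehicle control cultures reached saturation at 30 °C; 1 = growth at the plate median or of vehicle wells; lower values mean less growth of the strain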
Conditions: growth OD

Measured: normalized growth

CC(=O)OC[C@@]1(O)C[C@@]23CCC4c5ccoc5CC[C@]4(C)C2CC[C@@H]1C3 (some centres not stated)
inactive: S. cerevisiae deletion strains, locus YJR075W, strain HOC1, active compounds read low 1.01 | S. cerevisiae deletion strains, locus YKL068W, active compounds read low 0.969 | S. cerevisiae deletion strains, locus YKL085W, strain MDH1 (second series), active compounds read low 0.967 | S. cerevisiae deletion strains, locus YKL085W, strain MDH1, active compounds read low 0.967 | S. cerevisiae deletion strains, locus YKL160W, strain elf1, active compounds read low 0.978 | S. cerevisiae deletion strains, locus YKL190W, strain CNB1, active compounds read low 0.986 | S. cerevisiae deletion strains, locus YKR001C, strain vps1, active compounds read low 0.942 | S. cerevisiae deletion strains, locus YKR026C, strain gcn3, active compounds read low 1.01 | S. cerevisiae deletion strains, locus YKR091W, strain srl3, active compounds read low 1 | S. cerevisiae deletion strains, locus YLL001W, strain dnm1, active compounds read low 0.974 | S. cerevisiae deletion strains, locus YLL026W, active compounds read low 1.02 | S. cerevisiae deletion strains, locus YLL041C, strain sdh2, active compounds read low 1.02 | S. cerevisiae deletion strains, locus YLR027C, strain aat2, active compounds read low 1.01 | S. cerevisiae deletion strains, locus YLR058C, strain SHM2, active compounds read low 0.973 | S. cerevisiae deletion strains, locus YLR102C, strain apc9, active compounds read low 0.973 | S. cerevisiae deletion strains, locus YLR113W, strain HOG1, active compounds read low 0.901 | S. cerevisiae deletion strains, locus YLR221C, strain rsa3, active compounds read low 0.968 | S. cerevisiae deletion strains, locus YLR258W, strain gsy2, active compounds read low 0.99 | S. cerevisiae deletion strains, locus YLR262C, strain YPT6, active compounds read low 0.624 | S. cerevisiae deletion strains, locus YLR268W, strain sec22, active compounds read low 0.987 | S. cerevisiae deletion strains, locus YLR320W, strain mms22, active compounds read low 0.945 | S. cerevisiae deletion strains, locus YLR330W, strain CHS5, active compounds read low 0.969 | S. cerevisiae deletion strains, locus YLR342W, strain FKS1, active compounds read low 1.01 | S. cerevisiae deletion strains, locus YLR357W, strain rsc2, active compounds read low 0.963 | S. cerevisiae deletion strains, locus YLR370C, strain arc18, active compounds read low 1 | S. cerevisiae deletion strains, locus YLR371W, strain rom2, active compounds read low 0.96 | S. cerevisiae deletion strains, locus YLR384C, strain iki3, active compounds read low 1.03 | S. cerevisiae deletion strains, locus YLR418C, strain cdc73, active compounds read low 0.983 | S. cerevisiae deletion strains, locus YML016C, strain PPZ1, active compounds read low 0.978 | S. cerevisiae deletion strains, locus YML120C, strain ndi1, active compounds read low 1.01 | S. cerevisiae deletion strains, locus YML124C, strain tub3, active compounds read low 0.98 | S. cerevisiae deletion strains, locus YMR058W, strain fet3, active compounds read low 0.952 | S. cerevisiae deletion strains, locus YMR078C, strain ctf18, active compounds read low 0.965 | S. cerevisiae deletion strains, locus YMR125W, strain sto1, active compounds read low 0.988 | S. cerevisiae deletion strains, locus YMR129W, active compounds read low 1.02 | S. cerevisiae deletion strains, locus YMR205C, strain PFK2, active compounds read low 0.981 | S. cerevisiae deletion strains, locus YMR223W, strain ubp8, active compounds read low 0.905 | S. cerevisiae deletion strains, locus YMR231W, strain pep5, active compounds read low 1.01 | S. cerevisiae deletion strains, locus YMR263W, strain SAP30, active compounds read low 0.985 | S. cerevisiae deletion strains, locus YMR307W, strain GAS1, active compounds read low 0.779 | S. cerevisiae deletion strains, locus YNL067W, strain RPL9B, active compounds read low 0.963 | S. cerevisiae deletion strains, locus YNL071W, strain lat1, active compounds read low 0.964 | S. cerevisiae deletion strains, locus YNL128W, strain TEP1, active compounds read low 0.997 | S. cerevisiae deletion strains, locus YNL153C, strain GIM3, active compounds read low 0.992 | S. cerevisiae deletion strains, locus YNL183C, strain NPR1, active compounds read low 0.877 | S. cerevisiae deletion strains, locus YNL209W, strain ssb2, active compounds read low 1.02 | S. cerevisiae deletion strains, locus YNL233W, strain BNI4, active compounds read low 0.947 | S. cerevisiae deletion strains, locus YNL248C, strain rpa49, active compounds read low 0.96 | S. cerevisiae deletion strains, locus YNL250W, strain rad50, active compounds read low 0.976 | S. cerevisiae deletion strains, locus YNL271C, strain bni1, active compounds read low 0.975 | S. cerevisiae deletion strains, locus YNL322C, strain KRE1 (second series), active compounds read low 1.03 | S. cerevisiae deletion strains, locus YNL322C, strain KRE1, active compounds read low 0.997 | S. cerevisiae deletion strains, locus YNR049C, strain mso1, active compounds read low 1.01 | S. cerevisiae deletion strains, locus YNR052C, strain pop2, active compounds read low 0.938 | S. cerevisiae deletion strains, locus YOL006C, strain TOP1, active compounds read low 1.11 | S. cerevisiae deletion strains, locus YOL012C, strain htz1 1.41 | S. cerevisiae deletion strains, locus YOL147C, strain pex11, active compounds read low 0.971 | S. cerevisiae deletion strains, locus YOR001W, strain rrp6, active compounds read low 0.985 | S. cerevisiae deletion strains, locus YOR061W, strain CKA2, active compounds read low 0.952 | S. cerevisiae deletion strains, locus YOR069W, strain VPS5, active compounds read low 0.981 | S. cerevisiae deletion strains, locus YOR070C, strain gyp1, active compounds read low 1.01 | S. cerevisiae deletion strains, locus YOR080W, strain dia2, active compounds read low 1.02 | S. cerevisiae deletion strains, locus YOR083W, strain WHI5, active compounds read low 0.978 | S. cerevisiae deletion strains, locus YOR106W, strain vam3, active compounds read low 0.998 | S. cerevisiae deletion strains, locus YOR136W, strain idh2, active compounds read low 0.95 | S. cerevisiae deletion strains, locus YOR144C, strain elg1, active compounds read low 0.97 | S. cerevisiae deletion strains, locus YOR231W, strain MKK1, active compounds read low 0.872 | S. cerevisiae deletion strains, locus YOR265W, strain rbl2, active compounds read low 1.01 | S. cerevisiae deletion strains, locus YOR270C, strain vph1, active compounds read low 1.21 | S. cerevisiae deletion strains, locus YOR290C, strain snf2, active compounds read low 0.927 | S. cerevisiae deletion strains, locus YOR316C, strain cot1, active compounds read low 0.966 | S. cerevisiae deletion strains, locus YPL051W, strain arl3, active compounds read low 0.967 | S. cerevisiae deletion strains, locus YPL055C, strain LGE1, active compounds read low 0.954 | S. cerevisiae deletion strains, locus YPL078C, strain atp4, active compounds read low 0.931 | S. cerevisiae deletion strains, locus YPL106C, strain sse1, active compounds read low 0.99 | S. cerevisiae deletion strains, locus YPL240C, strain hsp82, active compounds read low 1.01 | S. cerevisiae deletion strains, locus YPL241C, strain CIN2, active compounds read low 0.978 | S. cerevisiae deletion strains, locus YPL256C, strain CLN2, active compounds read low 0.927 | S. cerevisiae deletion strains, locus YPR119W, strain clb2, active compounds read low 0.967 | S. cerevisiae deletion strains, locus YPR141C, strain kar3, active compounds read low 0.989 | S. cerevisiae deletion strains, locus YPR163C, strain tif3, active compounds read low 0.962 | S. cerevisiae deletion strains, locus YPR167C, strain met16, active compounds read low 0.978 | S. cerevisiae deletion strains, strain wtn01, active compounds read low 0.948 | S. cerevisiae strains, strain wild type, active compounds read low 0.964
active: S. cerevisiae deletion strains, locus YKL009W, strain mrt4, active compounds read low 0.868 | S. cerevisiae deletion strains, locus YLR039C, strain RIC1, active compounds read low 0.661 | S. cerevisiae deletion strains, locus YLR262C, strain YPT6 (second series), active compounds read low 0.817 | S. cerevisiae deletion strains, locus YLR342W, strain FKS1 (second series), active compounds read low 0.775 | S. cerevisiae deletion strains, locus YML032C, strain rad52, active compounds read low 0.884 | S. cerevisiae deletion strains, locus YNL298W, strain CLA4, active compounds read low 0.891 | S. cerevisiae deletion strains, locus YNL307C, strain MCK1, active compounds read low 0.778 | S. cerevisiae deletion strains, locus YOR184W, strain ser1, active compounds read low 0.69
